From PubChem BioAssay come the findings set out here.

Assay [1] in a line: reducers of endogenous Her2 protein level, primary screen, SKBR3 breast tumor cells, AlphaScreen, ATP viability (AID 461;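 active = Her2 level under about 52% in both replicate screens, with viability over 70% of control, limit read from the data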;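 as to Her2 level: lower value means less Her2 protein in the cells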;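 as to viability: percent of carrier control wells set as 100% viability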). Conditions: 18-24 h, measured here: SKBR3 viability, ATP luminescence, at 10 µM. In general terms: Bead proximity is the source of the signal in Alpha formats.
Assay [2] addresses Receptor tyrosine-protein kinase erbB-2 (Homo sapiens) (UniProt P04626). Described as above. Conditions: 18-24 h, at 10 µM, stronger effect = lower value.
A short description of assay [3]: SK-BR-3 cell growth inhibitors, pilot screen, 24 h, human (AID 572;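 active = viability at or below 10% of carrier control in both of two separate runs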;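 also: compound exposure lasted between 18 and 24 h rather than exactly 24 h; 100% = carrier-treated control wells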). To be noted: SK-BR-3 viability, CellTiter-Glo luminescence, at 10 µM, stronger effect = lower value.
A short description of assay [4]: HUVEC growth inhibition – cell-based, human, primary screen (AID 575;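 active = viability at or below 30% in both replicate assays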;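 also: 100% = median of untreated cell wells with 0.1% DMSO on each plate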). Conditions: HUVEC proliferation, CellTiter-Glo luminescence, 72 h; at 10 µM; stronger effect = lower value.
Assay [5] can be described thus: growth inhibitors of H69AR lung tumor, primary screen, human, duplicate replicates (AID 580;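 active = viability at or under a set limit in both replicates, limit being median viability minus 3 SD, cut at about 48% in these data, passing the limit was not always enough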;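 also: 100% = mean luminescence of untreated wells and 0% = no signal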). Conditions: H69AR lung tumor cells viability, ATP luminescence, 72 h; at 10 µM; stronger effect = lower value.
Assay [6] is described as follows: reversal of MRP1-mediated doxorubicin resistance, pilot screen, H69AR cells, doxorubicin co-treatment (AID 601;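 active = viability loss from added drug above about 55%, and viability with drug at most 40%, in both replicates, limit read from the data, passing the limit was not always enough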). Conditions: CellTiter-Glo, 72 h, at 10 µM; for differential viability (reversal): stronger effect = higher value. Background: In ATP-based viability assays light output follows the ATP content of the culture.
Assay [7] is described as follows: 384-well plate pilot, post-Golgi transport modulator project, inhibition of yeast transport mutant growth (AID 636; in the data active = inhibition above about 31%). Conditions: absorbance 615 nm, about 18 h, stronger effect = higher value.
Assay [8] can be described thus: growth suppression of yeast trafficking mutant, preliminary HTS, modulators of trafficking downstream of Golgi apparatus project, 1536-format plate, OD 615 nm (AID 637; in the data active = inhibition above about 30%). Conditions: yeast transport mutant growth, absorbance 615 nm, 18 h; stronger effect = higher value.
The nature of assay [9]: OD615 S. cerevisiae growth inhibition, permissive medium, pilot counter-assay, permissive growth control for S. cerevisiae lifespan shortening project (AID 705;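 active = growth inhibition above 25% in both replicates, a cutoff set 3 SD above the mean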). To be noted: OD615, 24 h, at 10 µM, stronger effect = higher value.
Assay [10] in a line: Restrictive medium S. cerevisiae growth inhibition, OD615, pilot screen of yeast lifespan reduction project, restrictive growth control (AID 706;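 active = growth inhibition above a set limit, 3 SD over mean compound inhibition, in both replicates, cut at about 43% in these data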;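 also: modified DeaD lifespan yeast strain shifted to restrictive glucose medium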). To be noted: OD615, 48 h, at 10 µM, stronger effect = higher value.
Assay [11] is described as follows: viability gain of MRP-1-high H69AR cells under doxorubicin, pilot screen, MRP-1 activator project, CellTiter-Glo, duplicate (AID 807).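 Also: compound pretreatment 18-22 h then 72 h combined with doxorubicin; 0% = doxorubicin alone and 100% = vehicle without doxorubicin.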 Conditions: H69AR viability with doxorubicin, CellTiter-Glo luminescence; at 10 µM; stronger effect = higher value.
Assay [12] is described as follows: growth suppression of beta-catenin knockout HCT116, pilot screen, human colon tumor cells (AID 823;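 active = cell viability at or below a set limit in both duplicate runs, the limit being the all-compound median minus 4 SD, cut at about 23% in these data, passing the limit was not always enough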;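 also: 0% = wells killed by 20 µM Hyamine and 100% = untreated DMSO cell wells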). To be noted: CellTiter-Glo, 60 h, at 10 µM, stronger effect = lower value.
A short description of assay [13]: growth suppression of PTEN-deleted HCT116, pilot screen, cell-based, HCT116 clonal line, CellTiter-Glo (AID 824;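 active = viability at or below 27.92% in each of two runs, the all-compound median minus 4 SD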;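 also: 0% = 20 µM Hyamine control and 100% = vehicle cell control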). Conditions: 60 h, at 10 µM, stronger effect = lower value.
The nature of assay [14]: inhibitors of the yeast RAM network, pilot screen, dse1pr::URA3 reporter, 5-FOA selection (AID 869;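 active = inhibition over a set limit, the all-compound mean plus 3 SD, in both replicate runs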;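 also: 0% = DMSO wells with no growth and 100% = 10 µM 1-NA-PP1 with full growth; RAM network block rescues cells from 5-FOA so hits raise OD615 growth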). Conditions: S. cerevisiae dse1pr::URA3 5-FOA growth, OD615, 2 d; at 10 µM; stronger effect = higher value; strain carries analog-sensitive mutant Cbk1 kinase.
Assay [15] in a line: RAM signaling pathway blockade in yeast – S. cerevisiae, Pdr1DBD-CYC8 efflux-inhibited sensitized strain, primary screen (AID 1298;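 active = RAM network inhibition above 8.4% in each of two replicates, 3 SD over the compound average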;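 also: 0% = DMSO untreated cells without growth and 100% = 10 µM 1-NA-PP1 full growth; higher means more yeast growth rescued from 5-FOA killing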). Conditions: S. cerevisiae cbk1-as DSE1-URA3 strain, 5-FOA growth OD615, 2 d; at 50 µM; stronger effect = higher value.
Where [16] appears, read: H69AR cells + 2 uM doxorubicin, measured here: viability with 2 uM doxorubicin, stronger effect = lower value.
[17] abbreviates: H69AR cells, compound alone cytotoxicity.

Each structure is given as a SMILES string. Inconclusive results are not listed. Active and inactive are the calls of the source.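 The calls were made as follows, unless noted: active = viability increase at or above a cutoff of the median across tested compounds plus 3 SD (cut at about 8.5% in these data, passing the limit was not always enough); inconclusive = some gains above the cutoff, reason not given; inactive = the rest.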

Receptor tyrosine-protein kinase erbB-2 (Homo sapiens), sequence (P04626 whole entry, looked up): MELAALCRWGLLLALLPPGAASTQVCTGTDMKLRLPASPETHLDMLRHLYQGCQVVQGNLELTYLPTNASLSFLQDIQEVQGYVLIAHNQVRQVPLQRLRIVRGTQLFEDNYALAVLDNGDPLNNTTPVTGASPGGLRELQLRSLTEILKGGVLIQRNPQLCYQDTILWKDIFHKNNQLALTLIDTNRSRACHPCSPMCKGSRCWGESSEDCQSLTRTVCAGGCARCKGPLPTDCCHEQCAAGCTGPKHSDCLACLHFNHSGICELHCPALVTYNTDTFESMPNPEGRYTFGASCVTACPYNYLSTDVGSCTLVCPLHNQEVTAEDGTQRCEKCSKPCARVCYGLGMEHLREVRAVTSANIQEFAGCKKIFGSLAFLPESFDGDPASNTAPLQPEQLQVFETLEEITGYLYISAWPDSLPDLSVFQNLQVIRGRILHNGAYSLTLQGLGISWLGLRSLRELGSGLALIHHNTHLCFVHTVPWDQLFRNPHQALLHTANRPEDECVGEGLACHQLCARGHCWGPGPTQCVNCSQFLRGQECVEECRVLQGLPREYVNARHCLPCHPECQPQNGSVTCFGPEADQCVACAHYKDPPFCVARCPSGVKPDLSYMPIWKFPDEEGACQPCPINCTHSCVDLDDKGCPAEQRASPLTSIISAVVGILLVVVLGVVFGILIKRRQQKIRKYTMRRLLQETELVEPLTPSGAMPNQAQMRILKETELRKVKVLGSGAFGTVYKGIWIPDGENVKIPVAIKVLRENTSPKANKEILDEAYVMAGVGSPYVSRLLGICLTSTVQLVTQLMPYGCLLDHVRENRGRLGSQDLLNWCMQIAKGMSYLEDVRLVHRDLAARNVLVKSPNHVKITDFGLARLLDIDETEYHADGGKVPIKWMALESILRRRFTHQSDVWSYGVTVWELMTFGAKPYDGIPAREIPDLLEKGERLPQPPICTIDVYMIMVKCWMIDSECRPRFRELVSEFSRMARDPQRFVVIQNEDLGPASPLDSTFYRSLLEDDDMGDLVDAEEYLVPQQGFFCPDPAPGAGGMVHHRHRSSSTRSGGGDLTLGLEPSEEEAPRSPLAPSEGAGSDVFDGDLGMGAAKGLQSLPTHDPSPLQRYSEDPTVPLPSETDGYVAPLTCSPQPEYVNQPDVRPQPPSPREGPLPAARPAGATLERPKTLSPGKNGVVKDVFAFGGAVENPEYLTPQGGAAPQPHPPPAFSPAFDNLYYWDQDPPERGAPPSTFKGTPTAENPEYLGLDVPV

As to `CC(C)C(C(=O)Nc1ccc2c(c1)OCCO2)N1C(=O)c2ccccc2C1=O` (stereo not given), the viability in assay [1] is 91%; in assay [3], 91% (inactive); in assay [4] it was 99.8% (inactive); in assay [5], 104% (inactive); in [6] (setting [16]) it was 94.8%; in [6] (setting [17]), 104%. In addition, the viability in assay [12] is 99.1% (inactive); in assay [13], 97.7% (inactive). Further, in assay [2], the Her2 level is 102% (inactive). Also, in [6] (H69AR cells + 2 uM doxorubicin), the differential viability (reversal) is 8.75% (inactive). The inhibition in [7] was 0.77% (inactive); in assay [8], -10.7% (inactive); in assay [14], 1.34% (inactive). Moreover, the growth inhibition in assay [9] is -11.7% (inactive); in assay [10], -13.3% (inactive). The viability increase in assay [11] is -0.14% (inactive). In addition, the RAM network inhibition in [15] was 2.58% (inactive).

On to `O=C(Nc1ccncc1)C1CCCN(S(=O)(=O)c2cccc3cccnc23)C1` (stereo not given), for which the viability in assay [1] was 84.5%; in assay [3], 84.5% (inactive); in assay [4], 63% (inactive); in assay [5] it was 17.4% (active); in assay [6] (setting [16]) it was 76.2%; in assay [6] (setting [17]), 17.4%. In addition, the figures for the viability in assay [12] and in [13] were 19.9% (active) and 23.8% (active), respectively. Moreover, the Her2 level in assay [2] was 104% (inactive). In [6] (H69AR cells + 2 uM doxorubicin), the differential viability (reversal) was -58.8% (inactive). The inhibition in [7] was -7.07% (inactive); in assay [8], 3.33% (inactive); in assay [14], 1.59% (inactive). Besides, the growth inhibition is -10.3% (inactive) in assay [9] and -4.11% (inactive) in assay [10]. Further, in assay [11], the viability increase is -6.31% (inactive). Further, the RAM network inhibition in assay [15] was 2.56% (inactive).

On to `CCOc1ccc(N2C(=O)CC(N3CC(C)OC(C)C3)C2=O)cc1` (stereo not given), for which the viability in [1] is 97%; in [3], 97% (inactive); in [4] it was 100% (inactive); in assay [5] it was 89.2% (inactive); in assay [6] (setting [16]), 91.4%; in assay [6] (setting [17]), 89.2%. For the same compound, the values for the viability in assay [12] and in [13] were 105% (inactive) and 98.8% (inactive), respectively. Besides, the Her2 level in assay [2] was 93% (inactive). Besides, the differential viability (reversal) in assay [6] (H69AR cells + 2 uM doxorubicin) was -2.21% (inactive). In addition, the results for the inhibition in assay [7], in assay [8] and in [14] were -3.72% (inactive), 1.33% (inactive) and 1.47% (inactive), respectively. Moreover, the growth inhibition in [9] is -17.2% (inactive); in assay [10] it was -10.4% (inactive). The viability increase in assay [11] is -1.01% (inactive). Further, in assay [15], the RAM network inhibition is 2.33% (inactive).

For `COC(=O)c1ccc(-c2nn(C)c(=O)c3ccccc23)cc1`, the viability in assay [1] was 93.5%; in assay [3], 93.5% (inactive); in [4], 83.8% (inactive); in assay [5] it was 94.6% (inactive); in assay [6] (setting [16]) it was 86.9%; in assay [6] (setting [17]) it was 94.6%. The viability was 94.3% (inactive) in assay [12] and 91% (inactive) in assay [13]. Moreover, in assay [2], the Her2 level was 99.5% (inactive). Also, the differential viability (reversal) in assay [6] (H69AR cells + 2 uM doxorubicin) was 7.75% (inactive). Further, the inhibition is -5.33% (inactive) in assay [7], 4.17% (inactive) in [8] and 0.79% (inactive) in assay [14]. The results for the growth inhibition in [9] and in assay [10] were 3.78% (inactive) and 6.35% (inactive), respectively. For the same compound, the viability increase in assay [11] was -2.27% (inactive). For the same compound, in [15], the RAM network inhibition was -1.8% (inactive).

Consider `O=c1oc2c3c4c(cc2cc1-c1nc2ccccc2[nH]1)CCCN4CCC3`, for which the viability in assay [1] was 79.5%; in assay [3] it was 79.5% (inactive); in assay [4] it was 71.7% (inactive); in assay [5], 83.3% (inactive); in assay [6] (setting [16]), 80.7%; in [6] (setting [17]), 83.3%. The values for the viability in assay [12] and in [13] were 87.2% (inactive) and 89.7% (inactive), respectively. In [2], the Her2 level is 65.5% (inactive). Also, the differential viability (reversal) in assay [6] (H69AR cells + 2 uM doxorubicin) was 2.58% (inactive). Moreover, the inhibition is -1.95% (inactive) in assay [7], 6% (inactive) in [8] and 1.73% (inactive) in assay [14]. Besides, the growth inhibition in [9] was 4.75% (inactive); in assay [10] it was -0.465% (inactive). Besides, the viability increase in assay [11] is -5.62% (inactive). In assay [15], the RAM network inhibition was 2.41% (inactive).

As a reminder, the viability is a read-out of living cells in per cent, often relative to untreated cells. Broadly, the inhibition is the drop in the measured response relative to a control, in per cent.
